The record followed here is PubChem BioAssay (NCI).

This is part of a sample that, as a whole, favours compounds with a hit. Of some 83,000 tested, about 20% had one in any assay.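 How to read the values: 0–100, growth inhibition (40 = 60% inhibited); 0, no net growth; -100 to 0, cell death (-40 = 40% of starting cells died; -100 = all dead).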 A number with no mark means an inactive call. The source made the active and inactive calls. How the source made its calls: active means growth percent below 10; inactive means the rest.

The test system of one assay is IGROV1 ovarian. The assay can be described thus: NCI-60 one-dose screen, 48 h (100 = growth as untreated, 0 = no growth, -100 = all killed). The following applies: 10 µM unless noted.
`CN(C)c1ccc2nc3ccc(=[N+](C)C)c([N+](=O)[O-])c-3sc2c1`: the growth is 20%.
On the same count and under the same terms, in the case of `COc1cc(C(=O)/C=C/c2c(Cl)nc3sccn23)cc(OC)c1OC` it was 79.8%.
Turning to `CNc1ccc(Nc2cccc(C)c2)c2c1C(=O)c1ccccc1C2=O`, the growth was 11.2%.
Regarding `Cc1cc(O)c(C2=NN(c3ccc(S(N)(=O)=O)cc3)C(c3ccccc3O)C2)cc1Cl` (centres undefined), the growth was 0.983% (active).
The same measure, in the same setting: in the case of `CCN1C(=O)N(CC)C2Nn3c(s/c(=C4\C(=O)N(CCC(C)C)c5ccccc54)c3=O)=NC21` (centres undefined) it was 63.8%.
On the same count and under the same terms, the value for `C=C(C)[C@@H]1CC[C@]2(N=C=O)CC[C@]3(C)[C@H](CC[C@@H]4[C@@]5(C)Cc6c([nH]c7ccccc67)C(C)(C)[C@@H]5CC[C@]43C)[C@@H]12` was 84.3%; that for `O=C1CSC(c2c(Cl)cccc2Cl)N1c1nc(Cl)cc(=O)[nH]1` (centres undefined) was 71.9%; that for `COc1ccc(OC)c(/C=C/C(=O)N/N=C/c2ccccc2)c1` was 38.5%.
Same read-out and setting: the value for `Oc1ccc(-c2nc3ccc4[nH]ncc4c3c3c2CCCC3)c2cccnc12` was 6.65% (active); that for `Cc1cc(O)c(C2=NN(c3ccc(S(N)(=O)=O)cc3)C(/C=C/c3ccccc3)C2)cc1Cl` (centres undefined) was 16%; that for `COc1ccc(C2=Nn3c(nnc3-c3cc(Cl)cc(Cl)c3Cl)SC2)cc1` was -11% (active).
As for `O=S(=O)(NCCCNc1cc(-c2c(-c3cccc(O)c3)nc3sccn23)ccn1)c1cccc2ccccc12`, the growth is 30.6%.
Still for that read-out and setting: the value for `c1cc(-c2nnc(SSc3ncnc4nc[nH]c34)o2)ccn1` was 48.2%; that for `CC[C@H](C)C(=O)O[C@H]1CCC=C2C=C[C@H](C)[C@H](CC[C@@H]3CC=CC(=O)O3)[C@H]21` was 83.9%.
Still for that read-out and setting: in the case of `COc1cc(CCC[P+](c2ccccc2)(c2ccccc2)c2ccccc2)c(OC)c(OC)c1OC` it was 70.5%; in that of `COc1ccc(C(=O)/C=C/c2sc(Cl)nc2Cl)cc1`, 11.1%.
Still for that read-out and setting: the value for `COc1ccc(C(=S)N2CCN(c3cccc(C)c3)CC2)cc1OC` was 42.4%; that for `Cc1cc2nc3ccc(N=Nc4ccc(N(C)C)cc4)cc3n(-c3ccccc3)c-2cc1=N` was -88.8% (active).
With `CC(=O)CC(c1cccs1)c1c(-c2ccccc2)[nH]c2ccccc12` (centres undefined), the growth is 83.3%.
On to `COc1ccc(-n2c(N)c(-c3nc4ccccc4[nH]3)cc(C#N)c2=O)cc1`, for which the growth was 103%.
Still for that read-out and setting: in the case of `Cc1ncc(C(=O)Nc2ccc(CN3CCN(C)CC3)c(C(F)(F)F)c2)cc1C#Cc1ccc(N)nc1` it was -25% (active); in that of `COC(=O)/C=C1\S/C(=N\Nc2ccc([N+](=O)[O-])cc2[N+](=O)[O-])N(C2CCCCC2)C1=O`, 58.4%; in that of `COc1c(B(O)O)cc(F)cc1-c1nc2ccc3[nH]ncc3c2c2c1CCCC2`, 10.6%.
The same measure, in the same setting: the value for `CCCCCCN1C(=O)/C(=c2\sc3n(c2=O)C2C(NN=3)N(CC)C(=O)N2CC)c2ccccc21` (centres undefined) was 24.2%; that for `S=c1nc(-c2ccccc2)oc(=NC2CCCCC2)n1C1CCCCC1` was -25.9% (active); that for `CNC(=O)c1[nH]cc(-c2ccccc2)c1-c1cc(OC)c2c(c1OC)OCO2` was 103%.
Same read-out and setting: the value for `CCCCCCN(CCCCCC)c1ccc(/C=C2/SC(=O)NC2=O)c(C)c1` was 83.6%; that for `CC(=O)OC[C@H]1OC(Sc2sc(C(=O)c3ccc(Br)cc3)c(N)c2-c2nc3ccccc3s2)[C@H](OC(C)=O)[C@@H](OC(C)=O)[C@H]1OC(C)=O` (some centres undefined) was 68.8%.
With `N#Cc1ccc(NC(=O)c2sc3nc4c(cc3c2N)C(=O)CCC4)cc1`, the growth was 113%.
On the same count and under the same terms, in the case of `NS(=O)(=O)c1ccc(-n2nc(-c3ccc(Cl)cc3)c3ccccc3c2=O)cc1` it was 75.5%; in that of `COc1cccc(OC)c1C(=O)N[C@@H]1C(=O)N2[C@@H]1SC(C)(C)[C@@H]2C(=O)O`, 99.6%; in that of `N/C(=N\c1nc2ccccc2s1)NC(=O)Nc1cccc2ccccc12`, 33.6%.
On the same count and under the same terms, the value for `COc1ccc(/C=C/c2c(C(=O)/C=C/c3ccc(C(F)(F)F)cc3)c(C)nc3ccccc23)cc1` was -57.2% (active); that for `COc1c(B(O)O)cc(C)cc1-c1nc2ccc3[nH]ncc3c2c2c1CCCC2` was 60.8%.
The same measure, in the same setting: in the case of `COc1cc(C(=O)c2cc(C)c3[nH]c4ccc(O)cc4c3c2C)cc(OC)c1OC` it was 12.1%; in that of `COc1ccc(/C=C/c2c(C(=O)/C=C/c3ccc(Cl)cc3)c(C)nc3ccccc23)cc1`, 13.6%.
`O=c1ccc(N=Nc2ccc([N+](=O)[O-])cc2)ccc1O`: the growth was 21.4%.

In another assay the test system is OVCAR-3 ovarian. The description is as above. As to conditions: 10 µM unless noted.
On to `CN(C)c1ccc2nc3ccc(=[N+](C)C)c([N+](=O)[O-])c-3sc2c1`, for which the growth was -12.5% (active).
Consider `COc1cc(C(=O)/C=C/c2c(Cl)nc3sccn23)cc(OC)c1OC`, for which the growth was 64.5%.
For the molecule `CNc1ccc(Nc2cccc(C)c2)c2c1C(=O)c1ccccc1C2=O`, the growth was 110%.
Same read-out and setting: the value for `Cc1cc(O)c(C2=NN(c3ccc(S(N)(=O)=O)cc3)C(c3ccccc3O)C2)cc1Cl` (centres undefined) was -45.8% (active); that for `CCN1C(=O)N(CC)C2Nn3c(s/c(=C4\C(=O)N(CCC(C)C)c5ccccc54)c3=O)=NC21` (centres undefined) was 75.8%; that for `C=C(C)[C@@H]1CC[C@]2(N=C=O)CC[C@]3(C)[C@H](CC[C@@H]4[C@@]5(C)Cc6c([nH]c7ccccc67)C(C)(C)[C@@H]5CC[C@]43C)[C@@H]12` was 89.2%.
Still for that read-out and setting: the value for `O=C1CSC(c2c(Cl)cccc2Cl)N1c1nc(Cl)cc(=O)[nH]1` (centres undefined) was 107%; that for `COc1ccc(OC)c(/C=C/C(=O)N/N=C/c2ccccc2)c1` was 6.02% (active); that for `Oc1ccc(-c2nc3ccc4[nH]ncc4c3c3c2CCCC3)c2cccnc12` was 18.3%.
Take `Cc1cc(O)c(C2=NN(c3ccc(S(N)(=O)=O)cc3)C(/C=C/c3ccccc3)C2)cc1Cl` (centres undefined): the growth is 29.7%.
Same read-out and setting: the value for `COc1ccc(C2=Nn3c(nnc3-c3cc(Cl)cc(Cl)c3Cl)SC2)cc1` was -24.6% (active); that for `O=S(=O)(NCCCNc1cc(-c2c(-c3cccc(O)c3)nc3sccn23)ccn1)c1cccc2ccccc12` was 40.1%.
Still for that read-out and setting: the value for `c1cc(-c2nnc(SSc3ncnc4nc[nH]c34)o2)ccn1` was 31.1%; that for `CC[C@H](C)C(=O)O[C@H]1CCC=C2C=C[C@H](C)[C@H](CC[C@@H]3CC=CC(=O)O3)[C@H]21` was 73.2%; that for `COc1cc(CCC[P+](c2ccccc2)(c2ccccc2)c2ccccc2)c(OC)c(OC)c1OC` was 72%.
With `COc1ccc(C(=O)/C=C/c2sc(Cl)nc2Cl)cc1`, the growth is -3.81% (active).
The same measure, in the same setting: the value for `COc1ccc(C(=S)N2CCN(c3cccc(C)c3)CC2)cc1OC` was 41.1%; that for `Cc1cc2nc3ccc(N=Nc4ccc(N(C)C)cc4)cc3n(-c3ccccc3)c-2cc1=N` was -85% (active).
Same read-out and setting: in the case of `CC(=O)CC(c1cccs1)c1c(-c2ccccc2)[nH]c2ccccc12` (centres undefined) it was 86.4%; in that of `COc1ccc(-n2c(N)c(-c3nc4ccccc4[nH]3)cc(C#N)c2=O)cc1`, 107%; in that of `Cc1ncc(C(=O)Nc2ccc(CN3CCN(C)CC3)c(C(F)(F)F)c2)cc1C#Cc1ccc(N)nc1`, 18.6%.
On the same count and under the same terms, the value for `COC(=O)/C=C1\S/C(=N\Nc2ccc([N+](=O)[O-])cc2[N+](=O)[O-])N(C2CCCCC2)C1=O` was 25.2%; that for `COc1c(B(O)O)cc(F)cc1-c1nc2ccc3[nH]ncc3c2c2c1CCCC2` was 11.9%; that for `CCCCCCN1C(=O)/C(=c2\sc3n(c2=O)C2C(NN=3)N(CC)C(=O)N2CC)c2ccccc21` (centres undefined) was -50.2% (active).
`S=c1nc(-c2ccccc2)oc(=NC2CCCCC2)n1C1CCCCC1`: the growth was 11.8%.
Regarding `CNC(=O)c1[nH]cc(-c2ccccc2)c1-c1cc(OC)c2c(c1OC)OCO2`, the growth was 94.9%.
As to `CCCCCCN(CCCCCC)c1ccc(/C=C2/SC(=O)NC2=O)c(C)c1`, the growth is 86.7%.
Still for that read-out and setting: the value for `CC(=O)OC[C@H]1OC(Sc2sc(C(=O)c3ccc(Br)cc3)c(N)c2-c2nc3ccccc3s2)[C@H](OC(C)=O)[C@@H](OC(C)=O)[C@H]1OC(C)=O` (some centres undefined) was 67.1%; that for `N#Cc1ccc(NC(=O)c2sc3nc4c(cc3c2N)C(=O)CCC4)cc1` was 114%.
As to `NS(=O)(=O)c1ccc(-n2nc(-c3ccc(Cl)cc3)c3ccccc3c2=O)cc1`, the growth was 108%.
Turning to `COc1cccc(OC)c1C(=O)N[C@@H]1C(=O)N2[C@@H]1SC(C)(C)[C@@H]2C(=O)O`, the growth was 119%.
Consider `N/C(=N\c1nc2ccccc2s1)NC(=O)Nc1cccc2ccccc12`, for which the growth was -14.2% (active).
For `COc1ccc(/C=C/c2c(C(=O)/C=C/c3ccc(C(F)(F)F)cc3)c(C)nc3ccccc23)cc1`, the growth is -71% (active).
Same read-out and setting: the value for `COc1c(B(O)O)cc(C)cc1-c1nc2ccc3[nH]ncc3c2c2c1CCCC2` was 102%; that for `COc1cc(C(=O)c2cc(C)c3[nH]c4ccc(O)cc4c3c2C)cc(OC)c1OC` was -45% (active); that for `COc1ccc(/C=C/c2c(C(=O)/C=C/c3ccc(Cl)cc3)c(C)nc3ccccc23)cc1` was -4.96% (active).
As for `O=c1ccc(N=Nc2ccc([N+](=O)[O-])cc2)ccc1O`, the growth was 8.96% (active).
